PubChem BioAssay AID1159580 (chemical genetic matrix, 2015)
Where “and” joins values, the source holds several entries; their conditions need not be identical. Equal values may be shown once. Out of some 5,500 compounds screened, about 2,000 (36%) were called active. About 18% were inconclusive and are not listed. No stated cut-off is given here; in the data, active means normalized growth mostly below about 0.91 (no sharp cut-off); inconclusive means no clear call, values can overlap the other calls; inactive means mostly above about 0.92. This is one part of the list.

Experiment: chemical genetic growth profiling, strain panel (AID 1159580);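 further: tested at 20 µM; growth read once vehicle control cultures reached saturation at 30 °C; 1 = growth at the plate median or of vehicle wells; lower values mean less growth of the strain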
Details: S. cerevisiae deletion strains, growth OD
[1] = locus YAL013W, strain DEP1, hits give low values
[2] = locus YMR307W, strain GAS1, hits give low values
[3] = locus YNL128W, strain TEP1, hits give low values

Measured: normalized growth

NO
inactive: [1] 0.994 | locus YAL040C, strain CLN3, hits give low values 0.946 | locus YCL061C, strain MRC1 (second series), hits give low values 1.01 | locus YDR363W, strain ESC2, hits give low values 0.997 | locus YER002W, strain NOP16, hits give low values 1.01 | locus YGR229C, strain SMI1, hits give low values 1.1 | locus YJR075W, strain HOC1, hits give low values 1.02 | locus YMR263W, strain SAP30, hits give low values 1.01 | [2] 1.02 | [3] 0.998 | locus YNL153C, strain GIM3, hits give low values 0.988 | locus YNL175C, strain NOP13, hits give low values 1.01 | locus YNL197C, strain WHI3, hits give low values 0.976 | locus YNL224C, strain SQS1, hits give low values 1 | locus YOR083W, strain WHI5 (second series), hits give low values 0.946 | locus YPL055C, strain LGE1, hits give low values 1.01 | locus YPL241C, strain CIN2, hits give low values 1

COC(=O)C[C@H]1C(C)(C)C(=O)[C@@H]2CC3C4=CC(=O)O[C@@H](c5ccoc5)[C@]4(C)CCC3[C@@]1(C)C2=O (stereo not given in full)
inactive: [1] 0.98 | locus YAL021C, strain ccr4, hits give low values 0.967 | locus YAL026C, strain drs2, hits give low values 0.969 | locus YAL030W, strain snc1, hits give low values 0.979 | locus YBL061C, strain skt5, hits give low values 0.985 | locus YBR009C, strain hhf1, hits give low values 0.985 | locus YBR021W, strain FUR4, hits give low values 0.998 | locus YBR023C, strain chs3, hits give low values 0.99 | locus YBR171W, strain sec66, hits give low values 0.995 | locus YBR229C, strain ROT2, hits give low values 0.944 | locus YBR231C, strain swc5, hits give low values 0.998 | locus YBR279W, strain paf1, hits give low values 0.996 | locus YCL011C, strain gbp2, hits give low values 0.988 | locus YCL016C, strain dcc1, hits give low values 0.989 | locus YCL029C, strain bik1, hits give low values 0.973 | locus YCL061C, strain MRC1, hits give low values 0.976 | locus YCL069W, strain vba3, hits give low values 0.99 | locus YCR088W, strain abp1, hits give low values 0.98 | locus YDL005C, strain med2, hits give low values 0.978 | locus YDL035C, strain GPR1, hits give low values 0.959 | locus YDL040C, strain nat1, hits give low values 0.99 | locus YDL074C, strain BRE1, hits give low values 0.954 | locus YDL101C, strain DUN1, hits give low values 0.987 | locus YDL185W, strain tfp1, hits give low values 0.954 | locus YDL192W, strain arf1, hits give low values 0.985 | locus YDR001C, strain nth1, hits give low values 0.975 | locus YDR069C, strain doa4, hits give low values 0.977 | locus YDR101C, strain arx1, hits give low values 0.985 | locus YDR137W, strain rgp1, hits give low values 0.947 | locus YDR159W, strain sac3, hits give low values 0.97 | locus YDR162C, strain NBP2, hits give low values 0.96 | locus YDR195W, strain ref2 0.972 | locus YDR297W, strain sur2, hits give low values 1.05 | locus YDR318W, strain mcm21, hits give low values 0.98 | locus YDR334W, strain swr1, hits give low values 0.972 | locus YDR335W, strain msn5, hits give low values 0.983 | locus YDR388W, hits give low values 0.988 | locus YDR392W, strain spt3, hits give low values 0.993 | locus YDR502C, strain sam2, hits give low values 0.995 | locus YEL003W, strain gim4, hits give low values 0.989 | locus YEL037C, strain rad23, hits give low values 0.985 | locus YEL061C, strain CIN8 (second series), hits give low values 0.982 | locus YEL061C, strain CIN8, hits give low values 0.978 | locus YER015W, strain faa2, hits give low values 0.999 | locus YER016W, strain bim1, hits give low values 0.985 | locus YER110C, hits give low values 0.964 | locus YER111C, strain swi4, hits give low values 0.978 | locus YER155C, strain BEM2 (second series), hits give low values 0.978 | locus YER155C, strain BEM2, hits give low values 0.995 | locus YER167W, strain BCK2, hits give low values 0.978 | locus YFR010W, strain ubp6, hits give low values 0.964 | locus YGL078C, strain dbp3, hits give low values 0.97 | locus YGL086W, strain mad1, hits give low values 0.975 | locus YGL167C, strain pmr1, hits give low values 0.977 | locus YGL173C, strain kem1, hits give low values 0.982 | locus YGL227W, strain vid30, hits give low values 0.99 | locus YGL240W, strain doc1, hits give low values 1 | locus YGL248W, strain PDE1, hits give low values 0.971 | locus YGL253W, strain hxk2, hits give low values 0.98 | locus YGR135W, strain pre9, hits give low values 1.04 | locus YGR252W, strain gcn5, hits give low values 1.04 | locus YHR013C, strain ard1, hits give low values 0.983 | locus YHR027C, strain rpn1, hits give low values 0.979 | locus YHR030C, strain SLT2, hits give low values 0.979 and 0.991 | locus YHR079C, strain IRE1 (second series), hits give low values 0.969 | locus YHR079C, strain IRE1, hits give low values 0.979 | locus YHR094C, strain hxt1, hits give low values 0.97 | locus YHR129C, strain ARP1, hits give low values 0.987 | locus YHR142W, strain chs7, hits give low values 0.983 | locus YHR200W, strain rpn10, hits give low values 0.981 | locus YIL066C, strain RNR3, hits give low values 0.952 | locus YIL073C, strain SPO22, hits give low values 0.957 | locus YIL125W, strain kgd1, hits give low values 0.982 | locus YIR030C, strain dcg1, hits give low values 0.985 | locus YJL092W, strain hpr5, hits give low values 0.981 | locus YJL095W, strain BCK1 (second series), hits give low values 0.983 | locus YJL095W, strain BCK1, hits give low values 1.01 and 0.983 | locus YJL115W, strain asf1, hits give low values 0.964 | locus YJL129C, strain trk1, hits give low values 0.965 | locus YJL134W, strain LCB3, hits give low values 0.97 | locus YJL154C, strain vps35, hits give low values 0.99 | locus YJL164C, strain tpk1, hits give low values 0.988 | locus YJL166W, strain qcr8, hits give low values 0.989 | locus YJL168C, strain set2, hits give low values 0.991 | locus YJL187C, strain SWE1 (second series), hits give low values 0.993 | locus YJL187C, strain SWE1, hits give low values 0.998 | locus YJR066W, strain TOR1, hits give low values 0.943 | locus YKL009W, strain mrt4, hits give low values 0.956 | locus YKL068W, hits give low values 0.979 | locus YKL085W, strain MDH1 (second series), hits give low values 0.986 | locus YKL085W, strain MDH1, hits give low values 0.986 | locus YKL160W, strain elf1, hits give low values 0.992 | locus YKL190W, strain CNB1, hits give low values 0.98 | locus YKR001C, strain vps1, hits give low values 0.979 | locus YKR026C, strain gcn3, hits give low values 0.984 | locus YKR091W, strain srl3, hits give low values 0.984 | locus YLL001W, strain dnm1, hits give low values 0.979 | locus YLL026W, hits give low values 0.982 | locus YLL041C, strain sdh2, hits give low values 0.978 | locus YLR027C, strain aat2, hits give low values 1 | locus YLR039C, strain RIC1, hits give low values 0.902 | locus YLR058C, strain SHM2, hits give low values 0.961 | locus YLR102C, strain apc9, hits give low values 0.979 | locus YLR113W, strain HOG1, hits give low values 1 | locus YLR221C, strain rsa3, hits give low values 0.992 | locus YLR258W, strain gsy2, hits give low values 0.981 | locus YLR262C, strain YPT6 (second series), hits give low values 0.982 | locus YLR262C, strain YPT6, hits give low values 0.916 | locus YLR268W, strain sec22, hits give low values 0.997 | locus YLR320W, strain mms22, hits give low values 0.982 | locus YLR330W, strain CHS5, hits give low values 0.983 | locus YLR342W, strain FKS1 (second series), hits give low values 1.02 | locus YLR342W, strain FKS1, hits give low values 0.99 | locus YLR357W, strain rsc2, hits give low values 0.977 | locus YLR370C, strain arc18, hits give low values 0.987 | locus YLR371W, strain rom2, hits give low values 0.981 | locus YLR384C, strain iki3, hits give low values 0.983 | locus YLR418C, strain cdc73, hits give low values 1 | locus YML016C, strain PPZ1, hits give low values 0.978 | locus YML032C, strain rad52, hits give low values 0.945 | locus YML120C, strain ndi1, hits give low values 0.992 | locus YML124C, strain tub3, hits give low values 0.994 | locus YMR058W, strain fet3, hits give low values 0.969 | locus YMR078C, strain ctf18, hits give low values 0.958 | locus YMR125W, strain sto1, hits give low values 0.973 | locus YMR129W, hits give low values 0.993 | locus YMR205C, strain PFK2, hits give low values 0.977 | locus YMR223W, strain ubp8, hits give low values 1 | locus YMR231W, strain pep5, hits give low values 0.968 | [2] 1.01 | locus YNL067W, strain RPL9B, hits give low values 1.01 | locus YNL071W, strain lat1, hits give low values 0.979 | [3] 0.945 | locus YNL183C, strain NPR1, hits give low values 0.972 | locus YNL209W, strain ssb2, hits give low values 0.989 | locus YNL233W, strain BNI4, hits give low values 1.02 | locus YNL248C, strain rpa49, hits give low values 0.967 | locus YNL250W, strain rad50, hits give low values 0.98 | locus YNL271C, strain bni1, hits give low values 0.976 | locus YNL298W, strain CLA4, hits give low values 0.962 | locus YNL307C, strain MCK1, hits give low values 0.978 | locus YNL322C, strain KRE1 (second series), hits give low values 0.995 | locus YNL322C, strain KRE1, hits give low values 0.981 | locus YNR049C, strain mso1, hits give low values 0.976 | locus YNR052C, strain pop2, hits give low values 0.989 | locus YOL006C, strain TOP1, hits give low values 0.934 | locus YOL012C, strain htz1 0.856 | locus YOL147C, strain pex11, hits give low values 0.969 | locus YOR001W, strain rrp6, hits give low values 0.962 | locus YOR061W, strain CKA2, hits give low values 0.964 | locus YOR069W, strain VPS5, hits give low values 0.988 | locus YOR070C, strain gyp1, hits give low values 0.982 | locus YOR080W, strain dia2, hits give low values 0.983 | locus YOR083W, strain WHI5, hits give low values 0.989 | locus YOR106W, strain vam3, hits give low values 0.99 | locus YOR136W, strain idh2, hits give low values 0.971 | locus YOR144C, strain elg1, hits give low values 0.996 | locus YOR184W, strain ser1, hits give low values 0.948 | locus YOR231W, strain MKK1, hits give low values 0.984 | locus YOR265W, strain rbl2, hits give low values 0.986 | locus YOR270C, strain vph1, hits give low values 0.925 | locus YOR290C, strain snf2, hits give low values 1 | locus YOR316C, strain cot1, hits give low values 0.982 | locus YPL051W, strain arl3, hits give low values 1.03 | locus YPL078C, strain atp4, hits give low values 0.985 | locus YPL106C, strain sse1, hits give low values 0.994 | locus YPL240C, strain hsp82, hits give low values 0.984 | locus YPL256C, strain CLN2, hits give low values 0.967 | locus YPR119W, strain clb2, hits give low values 0.99 | locus YPR141C, strain kar3, hits give low values 0.988 | locus YPR163C, strain tif3, hits give low values 0.985 | locus YPR167C, strain met16, hits give low values 0.982 | strain wtn01, hits give low values 0.967
